Shiga inhibitor: blocks Shiga toxin action in Vero cells | Vero cells, Shiga toxin protein synthesis inhibition reporter | inhibition, % at 38.7 µM | 290,000 tested, 9.2% active | AID 2315; in the data active = inhibition mostly above about 28%, no sharp cut-off; inactive = mostly below about 43%
Lassa entry inh: inhibitors of Lassa virus binding or cell entry. Lassa virus pseudotype entry inhibition, cell reporter. Potency, µM (series often up to 37.9 µM), most hits filed as inhibitors. 300,000 tested, 1.2% active; calls by dose curve; tested in HEK293 cells; note: nearly all actives have a fitted effect of over 50% in size
CHX counter: counter-screen hit for Shiga toxin inhibitors, cycloheximide; 300,000 tested, 12% active; cell reporter, cycloheximide protein synthesis inhibition counterscreen; max response, %; in the data active = max response mostly above about 13%, no sharp cut-off; inactive = mostly below about 14%; note: read at 38.3 µM for the half of the compounds with a filed dose
Marburg entry inh: inhibitors of Marburg virus binding or cell entry. Marburg virus pseudotyped entry inhibition, cell reporter. Potency, µM (series often up to 37.8 µM), actives largely listed as inhibitors. 300,000 tested, 1.8% active. AID 540276; calls by dose curve; tested in HEK293 cells
Of the large screens only hits and unclear results are named; the others gave an inactive call. Rows were chosen to be rich in hits. Some 12% of all compounds tested hit in one or more screens of this group.

COc1ccc(/C=N/NC(=O)c2c(C)nc3ccccn23)cc1[N+](=O)[O-]	none
CCn1cc(S(=O)(=O)c2ccccc2)c(=O)c2cc(F)c(N3CCN(c4ccccc4)CC3)cc21	none (no result: Shiga inhibitor, CHX counter, Marburg entry inh)
CCNC(=O)C12CCC(C)(c3nc4cc(C)c(C)cc4nc31)C2(C)C (stereo not given)	Marburg entry inh inconclusive (no result: Lassa entry inh)
O=C(COc1ccccc1F)N1c2ccccc2CCc2ccccc21	Marburg entry inh inconclusive
CC(=O)c1c(C(C)=O)c(C)n(-c2ccc3ncccc3c2)c1C	Lassa entry inh inconclusive
O=C(N/N=C\c1ccc(Oc2ccccc2)cc1)c1csnn1	Shiga inhibitor 97, CHX counter 47 (no result: Lassa entry inh, Marburg entry inh)
CCC(c1nnc(SCc2nc3ccccc3s2)n1Cc1ccccc1)N(C)C (stereo not given)	Shiga inhibitor 56, CHX counter 32
CCSc1nnc2c(n1)OC(c1ccc(OC)cc1OC)N(C(C)=O)c1ccccc1-2 (stereo not given)	none (no result: Shiga inhibitor, CHX counter)
CC1C/C(=N\NC(=O)c2ccc(NS(=O)(=O)c3ccc(Br)cc3)cc2)CC(C)(C)C1 (stereo not given)	Shiga inhibitor 16.8
CCCCCC(O)c1ccc([C@H]2CCC(=O)[C@@H]2CCCCCCC(=O)O)cc1 (stereo not given in full)	none (no result: Lassa entry inh, Marburg entry inh)
Cc1cc(CN(C)C(=O)c2cc(COc3ccc(C)c(C)c3)on2)on1	Shiga inhibitor 63.6, CHX counter 56.2
Cc1nnc(N2CCC(C(=O)NCCc3ccccc3Cl)CC2)c2nn(-c3ccccc3)c(C)c12	none (no result: Shiga inhibitor, CHX counter, Marburg entry inh)
Cc1c(Cl)cccc1NC(=S)NCCc1ccc(Cl)cc1	Lassa entry inh inconclusive, Marburg entry inh inconclusive
CCN(CC(=O)NCc1cccs1)C(=O)c1cc(S(=O)(=O)NCc2ccccc2)ccc1C	Lassa entry inh inconclusive (no result: Shiga inhibitor, CHX counter)
Cc1ccc2[nH]c(C(=O)N3CCCCC3)cc2c1	CHX counter 26 (no result: Shiga inhibitor)
CN(C)c1ccc(/C=N/NC(=O)c2cc(=O)[nH]c3ccccc23)cc1	none (no result: Lassa entry inh, Marburg entry inh)
CCOc1ccc(-c2nc(CSc3nnc(N)s3)cs2)cc1OC	Shiga inhibitor 84.8, CHX counter 33.2, Marburg entry inh inconclusive
Cn1cnc2c(oc3ccccc32)c1=O	none (no result: Shiga inhibitor, CHX counter)
CC(C)CC(=O)Nc1ccc2nn(-c3ccccc3)nc2c1	Shiga inhibitor 53, Lassa entry inh inconclusive, CHX counter 66, Marburg entry inh inconclusive
Cc1cc(C(=O)C(C)OC(=O)c2ccc(NC(=O)CC#N)cc2)c(C)n1-c1ccc(OC(F)F)cc1 (stereo not given)	Lassa entry inh 14µM, Marburg entry inh inconclusive (no result: Shiga inhibitor, CHX counter)
O=C(CSc1nc2c(sc3ccccc32)c(=O)n1-c1ccccc1)NCc1ccco1	Lassa entry inh inconclusive, CHX counter 30, Marburg entry inh inconclusive
Cc1cccc(NC(=O)CCc2ccc(C)o2)c1	CHX counter 18
Cc1cc(C)cc(N(C(=O)CNC(=O)c2ccco2)C(C(=O)NC2CCCCC2)c2cccnc2)c1 (stereo not given)	none
CCC(C)NC(=O)CNC(=O)c1nn(-c2ccc(OC)cc2OC)c(=O)c2ccccc12 (stereo not given)	none (no result: Lassa entry inh, Marburg entry inh)
COc1cc(CC(=O)OCC(=O)Nc2sccc2C(N)=O)cc(OC)c1OC	Lassa entry inh inconclusive, Marburg entry inh 11.2µM
Cc1cccc(NC(=O)c2cnn3ccccc23)c1C	Shiga inhibitor 78, CHX counter 50 (no result: Lassa entry inh, Marburg entry inh)
CCOC(=O)Cn1nc(-c2ccc(C)cc2)ccc1=O	Shiga inhibitor 28, CHX counter 19
O=C(Oc1ccc2ccc(O)cc2c1)c1ccccc1Cl	Shiga inhibitor 44, CHX counter 32
O=[N+]([O-])c1ccccc1OCCNCc1ccccc1	CHX counter 16.4 (no result: Shiga inhibitor, Lassa entry inh, Marburg entry inh)
COc1cccc(-n2c(=O)c3c(C)c(C(=O)N(C)C)sc3n(CC(=O)NCC3CCCO3)c2=O)c1 (stereo not given)	none
Cc1ccc(-n2nc(C)c3c(C)cc(=O)n(CC(=O)Nc4cccc(C)c4C)c32)cc1	none (no result: Shiga inhibitor, CHX counter, Marburg entry inh)
Cc1cccnc1Nc1nc(-c2ccc(O)c(O)c2)cs1	Shiga inhibitor 79.9, CHX counter 45.4 (no result: Lassa entry inh)
O=C(O)/C=C\c1cnc[nH]1	none (no result: Shiga inhibitor, Lassa entry inh, CHX counter)
COc1ccc(C(=O)N/N=C/c2ccccn2)cc1OC	none
CCOc1ccccc1NC(=O)Cn1cnc2onc(-c3ccc(F)cc3)c2c1=O	none (no result: Shiga inhibitor, CHX counter, Marburg entry inh)
Cc1ccc(S(=O)(=O)Nc2nc(-c3ccccc3)cs2)cc1	none
COc1ccc(Cn2ccc3nc(C)c(C(=O)NCc4ccc(SC)cc4)cc3c2=O)cc1	none (no result: Shiga inhibitor, CHX counter, Marburg entry inh)
COc1ccc(CN2CCN(c3ccccc3)CC2)c(C)c1C	Lassa entry inh 10µM, Marburg entry inh inconclusive
CCOc1ccc(C(=S)NC2CCCCC2)cc1	Shiga inhibitor 139, Lassa entry inh inconclusive, CHX counter 52
N#Cc1ccccc1OCC(=O)Nc1ccc2c(c1)OCCO2	Marburg entry inh inconclusive (no result: Shiga inhibitor, CHX counter)
CSc1ccc(CNC(=O)Cn2nc(N3CCN(c4ccccc4)CC3)ccc2=O)cc1	none (no result: Shiga inhibitor, CHX counter, Marburg entry inh)
COC(=O)C(Cc1ccc(OC(=O)c2ccccc2C)cc1)N1Cc2ccccc2C1=O (stereo not given)	Shiga inhibitor active, CHX counter 32.8, Marburg entry inh inconclusive
O=C(O)c1cn(CCOc2ccccc2Cl)c2ccccc12	Shiga inhibitor 50, CHX counter 38
COc1ccc(C2c3c(oc4ccccc4c3=O)C(=O)N2c2ccccn2)cc1OC (stereo not given)	none (no result: Lassa entry inh, Marburg entry inh)
CCOC(=O)c1ccc(NC(=O)CCn2nnc3ccccc32)cc1	CHX counter 12
CC1CCN(c2cc3c(cc2F)c(=O)c(S(=O)(=O)c2cccc(Cl)c2)cn3Cc2ccccc2)CC1	none (no result: Shiga inhibitor, CHX counter, Marburg entry inh)
Nc1c(-c2cccc(Cl)c2)cnn1-c1cccc(C(F)(F)F)c1	Shiga inhibitor 58, CHX counter 31
O=C(c1ccccc1)n1nc(-c2ccccc2)nc1NCc1ccc(F)cc1	none (no result: Shiga inhibitor, CHX counter)
CCOc1ccc(-n2c(=O)c3c(C)c(C)sc3n(Cc3ccccc3C)c2=O)cc1	none (no result: Shiga inhibitor, CHX counter)
C=C1SC(=Nc2c(C)cccc2Cl)N(C(=O)c2sc3ccccc3c2Cl)C12CCCCC2	none (no result: Lassa entry inh, Marburg entry inh)
COc1ccc(/C=C/c2cc(C(F)(F)F)[nH]c(=O)n2)cc1OC	Lassa entry inh inconclusive
Cc1ccc(C(=O)N2CCC(C(=O)c3c(C)cc(C)cc3C)CC2)cc1	none (no result: Lassa entry inh, Marburg entry inh)
CCOc1ccc(NC(=O)Cn2c(=O)n(Cc3ccccc3)c(=O)c3c4c(sc32)CN(C(C)=O)CC4)cc1	none (no result: Shiga inhibitor, Lassa entry inh, CHX counter)
Fc1ccc(NC(=S)NCCc2ccc(Cl)cc2)cc1	Shiga inhibitor 93, CHX counter 48, Marburg entry inh inconclusive
O=c1n(-c2ccccc2)c(=O)n2n1CC[C@@H]1/C(=N/OC[C@@H](O)COCc3ccco3)[C@H]3O[C@H]3[C@@H](O)[C@@H]12	none (no result: Shiga inhibitor, Lassa entry inh, CHX counter)
CCCCOc1ccc(-c2c(C#N)c(N)nc(SCC(N)=O)c2C#N)cc1	Lassa entry inh 4.5µM, Marburg entry inh inconclusive
O=C(Nc1ccccc1Br)C(=O)N1CCCC1	Shiga inhibitor active, CHX counter 40
CC(=O)COc1ccc2c3c(c(=O)oc2c1C)CCCCC3	Shiga inhibitor 64, Lassa entry inh inconclusive, CHX counter 19, Marburg entry inh inconclusive
Cc1ccc(Sc2ncccc2C(=O)NCc2cc([N+](=O)[O-])ccc2O)c(C)c1	Shiga inhibitor 103.7, CHX counter 66.1 (no result: Lassa entry inh, Marburg entry inh)
COc1ccc(CN(C)Cc2c(O)ccc3cc(Br)ccc23)cc1OC	Marburg entry inh inconclusive

Assay outcomes (PubChem BioAssay)
